A selection: hits, their analogues and other compounds. The true share with any hit is near 2.3%.
SENP8 block-1 = SENP8 (human) protease inhibition; Q96LD8; recombinant SENP8, Nedd8 substrate fluorescence; inhibition, % at 20 µM; actives 0.64% (n = 360,000); AID 602440; in the data active = inhibition mostly above about 40%, no sharp cut-off; inactive = mostly below about 27%
Target sequence (Q96LD8 whole entry, looked up): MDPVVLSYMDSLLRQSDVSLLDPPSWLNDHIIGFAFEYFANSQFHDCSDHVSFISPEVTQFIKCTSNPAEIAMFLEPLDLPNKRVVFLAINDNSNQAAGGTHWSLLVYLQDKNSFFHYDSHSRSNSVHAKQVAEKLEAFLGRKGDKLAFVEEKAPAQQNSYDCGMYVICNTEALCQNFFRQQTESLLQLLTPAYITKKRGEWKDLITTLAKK
SENP6 block = blocks the human protease SENP6 | actives 1.8% (n = 330,000) | Q9GZR1 | Recombinant SENP6 catalytic domain, aminoluciferin luminescence | AID 2599 | inhibition, % at 10 µM;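 active = inhibition above about 50% at the single tested dose, limit read from the data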;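 also: plate controls were DMSO wells with enzyme for no effect and DMSO wells lacking enzyme for full effect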
Target sequence (Q9GZR1 628-1112 limits assumed): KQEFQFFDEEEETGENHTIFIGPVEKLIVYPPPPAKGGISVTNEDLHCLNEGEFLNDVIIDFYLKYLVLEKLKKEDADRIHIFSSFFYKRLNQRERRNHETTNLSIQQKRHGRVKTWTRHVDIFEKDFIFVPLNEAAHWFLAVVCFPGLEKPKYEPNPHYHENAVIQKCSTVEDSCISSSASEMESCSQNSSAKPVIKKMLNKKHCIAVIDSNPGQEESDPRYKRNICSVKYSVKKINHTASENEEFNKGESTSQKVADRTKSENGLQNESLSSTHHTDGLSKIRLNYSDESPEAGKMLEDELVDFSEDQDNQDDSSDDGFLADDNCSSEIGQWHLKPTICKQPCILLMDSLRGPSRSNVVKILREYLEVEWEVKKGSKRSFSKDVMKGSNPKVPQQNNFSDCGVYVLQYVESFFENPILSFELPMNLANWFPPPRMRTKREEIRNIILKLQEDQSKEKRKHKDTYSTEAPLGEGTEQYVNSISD
HSP90 refold inh = HSP90 refolding inhibition in rabbit reticulocyte lysate; AID 1789; luciferase refolding luminescence, 3 h; actives 0.91% (n = 290,000); inhibition, % at 5.6 µM;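 active = inhibition above the screen-wide mean plus 3 SD, computed separately per campaign, cut at about 16% in these data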;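 also: 0% = DMSO wells and 100% = 60 µM geldanamycin wells; inhibitors lower the luminescence because luciferase stays unfolded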
LGR2 antag = blocks bursicon-induced cAMP signaling via Drosophila LGR2; inhibition, % at 9.99 µM; AID 720647; HEK293 LGR2, CRE-luciferase, bursicon-stimulated, 4 h; actives 0.35% (n = 380,000);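 active = drop in luminescence signal, shown as inhibition above about 50% in the replicate tests, limit read from the data, passing the limit was not always enough; inconclusive = probably only some replicates passing the limit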;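 also: agonist challenge used bursicon conditioned medium at about half maximal strength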
SENP7 inh = blocks the human protease SENP7 | Q9BQF6 | recombinant SENP7, Z-RLRGG-aminoluciferin luminescence, 40 min | inhibition, % at 5 µM | actives 1.5% (n = 330,000) | AID 434973;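 active = inhibition above about 50% at the single test dose, limit read from the data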;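 also: plate controls were DMSO with enzyme for no effect and no enzyme buffer wells for full effect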
SENP8 block-2 = SENP8 protease inhibition; actives 1.2% (n = 330,000); AID 2540; purified SENP8, Z-RLRGG-aminoluciferin cleavage, luminescence; inhibition, % at 10 µM; in the data active = inhibition above about 50%
SENP8 conf = human SENP8 inhibition, confirmed; shares compounds with SENP7 inh; Recombinant SENP8, Z-RLRGG-aminoluciferin luminescence, 60 min; inhibition, % at 12.5 µM; actives 40% (n = 6,200);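 active = mean inhibition across replicates above about 50%, limit read from the data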
SENP6 conf = confirmation of human SENP6 protease inhibitors; shares compounds with SENP7 inh; inhibition, % at 12.5 µM; actives 58% (n = 6,200); recombinant SENP6, Z-RLRGG-aminoluciferin luminescence; AID 488915
SENP7 confirm = human SENP7 inhibition, confirmed | inhibition, % at 12.5 µM | actives 69% (n = 6,200) | recombinant SENP7, Z-RLRGG-aminoluciferin luminescence, 40 min | shares compounds with SENP7 inh | AID 488917
Casp3 SENP sel = caspase-3 inhibition (SENP selectivity assay); purified caspase-3, Z-DEVD-aminoluciferin luminescence, 60 min; actives 60% (n = 6,200); shares compounds with SENP7 inh; inhibition, % at 12.5 µM;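 active = mean inhibition above about 50%, limit read from the data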;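 also: plate controls were enzyme with DMSO for no effect and wells without caspase-3 for full effect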
SENP luc ctr = interferes with luciferase luminescence in SENP counter-screen | shares compounds with SENP7 inh | actives 39% (n = 6,200) | inhibition, % at 12.5 µM | Pre-incubated SENP8/Z-RLRGG-aminoluciferin, luciferase luminescence interference;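 active = mean inhibition above about 50% when retested at one dose, limit read from the data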;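 also: plate controls were DMSO wells with completed reaction for no effect and substrate without enzyme for full effect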
Numbers without * were called inactive; ? = inconclusive; · = no result given.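 The calls were made as follows, unless noted: active = mean inhibition above about 50% in the one-dose retest (limit read from the data); inactive = the rest.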

SMILES | SENP8 block-1 | SENP6 block | HSP90 refold inh | LGR2 antag | SENP7 inh | SENP8 block-2 | SENP8 conf | SENP6 conf | SENP7 confirm | Casp3 SENP sel | SENP luc ctr
O=C(/C=C/c1ccc(O)c(O)c1)c1ccccc1O | 20 | 14 | -9 | -89 | 97* | 97* | 11 | 101* | 103* | 95* | 99*
Cc1cc(C)n(-c2ccc(C(=O)Nc3sccc3C(N)=O)cc2)n1 | -234 | 75* | -1 | · | 63* | 37 | 64* | 64* | 82* | 58* | 37
Cc1noc(C)c1CSCC(=O)Nc1nc2ccccc2s1 | -18 | -2 | -1 | -7 | 5 | -6 | · | · | · | · | ·
COc1ccc2c3c(n(C)c2c1)[C@@H](CO)N(C(=O)c1ccc(F)cc1)CC31CCN(CC2CCOCC2)CC1 | · | · | · | -8 | · | · | · | · | · | · | ·
C[C@H]1CN([C@@H](C)CO)C(=O)c2cc(NS(=O)(=O)c3ccc(Cl)cc3)ccc2O[C@@H]1CN(C)CC1CC1 | · | · | · | 2 | · | · | · | · | · | · | ·
N=c1oc2ccccc2cc1C(=O)Nc1ccc(F)cc1 | 20 | · | 1 | 9 | · | · | · | · | · | · | ·
COc1ccccc1NC(=O)CCSc1ccc(C)cc1 | 23 | 51* | 1 | -20 | 34 | 21 | 24 | 22 | 63* | 43 | 35
Cc1ccc(C(=O)NCCN2C3=NC[C@H](C(C)C)N3C[C@H]2Cc2ccc(O)cc2)cc1Br | 0 | -13 | 1 | -5 | -7 | -2 | · | · | · | · | ·
COc1ccc(NC(=O)n2ncc3cc(Cl)ccc32)cc1OC | 30 | 60* | 2 | -16 | 26 | 46 | 20 | 59* | 36 | 34 | 21
O=C(Nc1ccc(N2CCOCC2)cc1)c1cn2ccccc2n1 | 8 | 96* | 14 | · | 93* | 85* | 86* | 86* | 98* | 95* | 15
COc1cccc(C(=O)Nc2nnc(-c3cccs3)s2)c1 | -483 | 53* | -2 | 26 | 53* | 20 | 17 | 16 | 6 | 11 | 5
COc1cc([N+](=O)[O-])cc(/C=N/NC(=O)C(C)Nc2cccc3ccccc23)c1O (stereo not drawn) | -66 | 68* | 6 | 19 | 12 | 46 | -4 | -1 | -6 | 4 | 4
CCNC(=O)C[C@@H]1CC[C@H]2[C@@H](COC[C@H](O)CN2C(=O)Nc2cccc(OC)c2)O1 | · | · | · | -21 | · | · | · | · | · | · | ·
C[C@@H]1CN([C@H](C)CO)C(=O)c2cccc(NC(=O)c3cnccn3)c2O[C@H]1CN(C)S(=O)(=O)c1ccccc1 | · | · | · | 12 | · | · | · | · | · | · | ·
COc1ccccc1N=Cc1c(C)c(C#N)c2[nH]c3ccccc3n2c1=O | -408 | 15 | 1 | -9 | 2 | 1 | · | · | · | · | ·
Clc1ccc(-c2nc(-c3cnccn3)no2)cc1 | 16 | 96* | -5 | -48 | 98* | 90* | 90* | 93* | 101* | 97* | 56*
CCOC(=O)C(=O)Nc1ccc(OCc2ccccc2)cc1 | 11 | -66 | 0 | -15 | 14 | -21 | · | · | · | · | ·
N#Cc1c(NC(=O)c2ccccc2)sc2c1CCCCC2 | -39 | 74* | 7 | · | 56* | 51* | 10 | 20 | 24 | 20 | 26
C[C@H]1CN([C@@H](C)CO)C(=O)c2cccc(NC(=O)C3CCOCC3)c2O[C@H]1CN(C)C | · | · | · | -1 | · | · | · | · | · | · | ·
Cc1cc(N2CCN(C(=O)c3ccco3)CC2)c2ccccc2n1 | 8 | -25 | 2 | -4 | -4 | -2 | · | · | · | · | ·
COc1ccc(CN(C)C[C@@H]2Oc3ccc(NC(=O)CCCN(C)C)cc3C(=O)N([C@H](C)CO)C[C@H]2C)cc1 | · | · | · | -10 | · | · | · | · | · | · | ·
CCOC(=O)c1sc(=S)n(-c2ccc(OC)cc2)c1C | 9 | -10 | 3 | · | 2 | 10 | · | · | · | · | ·
CC(C)NC(=O)N1CC2(C1)[C@H](c1ccccc1)[C@@H](CO)N2C(=O)c1ccccn1 | · | · | · | -7 | · | · | · | · | · | · | ·
C/C=C/c1ccc([C@@H]2[C@H](CO)N(S(C)(=O)=O)C23CN(C(=O)CC)C3)cc1 | · | · | · | -7 | · | · | · | · | · | · | ·
COc1ccccc1CNC(=O)[C@H](C)NC(=O)C1CCN(C(=O)[C@@H](N)Cc2ccccc2)CC1 | 18 | -19 | -3 | 10 | -4 | 3 | · | · | · | · | ·
SMILES | SENP8 block-1 | SENP6 block | HSP90 refold inh | LGR2 antag | SENP7 inh | SENP8 block-2 | SENP8 conf | SENP6 conf | SENP7 confirm | Casp3 SENP sel | SENP luc ctr
Cc1[nH]n(-c2ccccc2)c(=O)c1N=Nc1ccc2c(c1)OCCO2 | 33 | -12 | -1 | -71 | -8 | -7 | · | · | · | · | ·
CC(=O)Oc1ccc(-c2nc(-c3cccnc3)no2)cc1 | 14 | 96* | -4 | · | 100* | 98* | 97* | 99* | 103* | 98* | 37
C[C@@H]1CN([C@@H](C)CO)C(=O)c2cc(NC(=O)C3CC3)ccc2O[C@H]1CN(C)Cc1ccccc1 | · | · | · | 8 | · | · | · | · | · | · | ·
CS(=O)(=O)Nc1ccc2c(c1)[C@H]1C[C@H](CC(=O)NC3CCCC3)O[C@H](CO)[C@H]1O2 | · | · | · | -2 | · | · | · | · | · | · | ·
Cc1cccc(/C(N)=N/OC(=O)c2ccc(F)cc2)c1 | 11 | 98* | -4 | -15 | 99* | 96* | 98* | 98* | 102* | 98* | 89*
COc1ccc(-c2cc(=O)c3c(O)cc(O)cc3o2)cc1 | 25 | 84* | · | 19 | 85* | 68* | 24 | 52* | 64* | 75* | 17
C[C@@H]1CCCCO[C@H](CN(C)S(=O)(=O)c2cn(C)cn2)[C@@H](C)CN([C@@H](C)CO)C(=O)c2cc(NC(=O)NC3CCCCC3)ccc2O1 | · | · | · | 8 | · | · | · | · | · | · | ·
Cc1ccc(-c2csc(NC(=O)c3cccc(C)c3)c2C(=O)O)cc1 | -98 | 97* | · | -79 | 69* | 92* | -7 | 96* | 100* | 91* | 84*
O=C(Nc1ccccc1)c1ccc(NC(=O)C2CC2)cc1 | 2 | 58* | 0 | -37 | 62* | 33 | -28 | 2 | 67* | 64* | -9
C1CCN(c2nc3nonc3nc2N2CCCCC2)CC1 | 14 | -2 | 7 | -5 | 1 | -3 | · | · | · | · | ·
Cc1ccc(Nc2nc3nonc3[nH]c2=O)cc1C | 7 | 70* | -4 | · | 39 | 48 | 65* | 62* | 80* | 64* | 72*
COc1ccc(-c2cc(=O)c3cc(F)ccc3[nH]2)cc1 | -353 | -1 | 0 | -18 | 6 | -4 | · | · | · | · | ·
CC(C)c1ccc(-c2csc(NC(=O)c3cccs3)c2C(=O)O)cc1 | -64 | 96* | -1 | -15 | 29 | 91* | 11 | 98* | 90* | 84* | 84*
